# PubChem BioAssay AID1159580 (chemical genetic matrix, 2015)
# Where “and” joins values, the source holds several entries; their conditions need not be identical. Equal entries are not always repeated. Hit rate of the full screen: of about 5,500 compounds, about 2,000 (36%) were called active. Roughly 18% stayed inconclusive and do not appear here. This is one part of the list. Unmarked numbers belong to inactive results. No stated cut-off is given here; in the data, active means normalized growth mostly below about 0.91 (no sharp cut-off); inconclusive means no clear call, values can overlap the other calls; inactive means mostly above about 0.92.
# Experiment: chemical genetic growth profiling, strain panel (AID 1159580);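 further: tested at 20 µM; growth read once vehicle control cultures reached saturation at 30 °C; 1 = growth at the plate median or of vehicle wells; lower values mean less growth of the strain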
# Settings: growth OD
smiles,measurement,setting,value
CN(C)CCOC(=O)COc1ccc(Cl)cc1,normalized growth,"S. cerevisiae deletion strains, locus YKL009W, strain mrt4, hits give low values",1.04
same,normalized growth,"S. cerevisiae deletion strains, locus YKL068W, hits give low values",1
same,normalized growth,"S. cerevisiae deletion strains, locus YKL085W, strain MDH1 (second series), hits give low values",1.01
same,normalized growth,"S. cerevisiae deletion strains, locus YKL085W, strain MDH1, hits give low values",1.01
same,normalized growth,"S. cerevisiae deletion strains, locus YKL160W, strain elf1, hits give low values",0.972
same,normalized growth,"S. cerevisiae deletion strains, locus YKL190W, strain CNB1, hits give low values",1.01
same,normalized growth,"S. cerevisiae deletion strains, locus YKR001C, strain vps1, hits give low values",1.14 [resistant] (active)
same,normalized growth,"S. cerevisiae deletion strains, locus YKR026C, strain gcn3, hits give low values",0.948
same,normalized growth,"S. cerevisiae deletion strains, locus YKR091W, strain srl3, hits give low values",0.969
same,normalized growth,"S. cerevisiae deletion strains, locus YLL001W, strain dnm1, hits give low values",0.959
same,normalized growth,"S. cerevisiae deletion strains, locus YLL026W, hits give low values",0.969
same,normalized growth,"S. cerevisiae deletion strains, locus YLL041C, strain sdh2, hits give low values",0.961
same,normalized growth,"S. cerevisiae deletion strains, locus YLR027C, strain aat2, hits give low values",0.972
same,normalized growth,"S. cerevisiae deletion strains, locus YLR039C, strain RIC1, hits give low values",1.61 [resistant] (active)
same,normalized growth,"S. cerevisiae deletion strains, locus YLR058C, strain SHM2, hits give low values",1.02
same,normalized growth,"S. cerevisiae deletion strains, locus YLR102C, strain apc9, hits give low values",1.02
same,normalized growth,"S. cerevisiae deletion strains, locus YLR113W, strain HOG1, hits give low values",0.971
same,normalized growth,"S. cerevisiae deletion strains, locus YLR221C, strain rsa3, hits give low values",0.987
same,normalized growth,"S. cerevisiae deletion strains, locus YLR258W, strain gsy2, hits give low values",0.965
same,normalized growth,"S. cerevisiae deletion strains, locus YLR262C, strain YPT6 (second series), hits give low values",1.08
same,normalized growth,"S. cerevisiae deletion strains, locus YLR262C, strain YPT6, hits give low values",1.85 [resistant] (active)
same,normalized growth,"S. cerevisiae deletion strains, locus YLR268W, strain sec22, hits give low values",1.15 [resistant] (active)
same,normalized growth,"S. cerevisiae deletion strains, locus YLR320W, strain mms22, hits give low values",1.01
same,normalized growth,"S. cerevisiae deletion strains, locus YLR330W, strain CHS5, hits give low values",1.02
same,normalized growth,"S. cerevisiae deletion strains, locus YLR342W, strain FKS1 (second series), hits give low values",0.953
same,normalized growth,"S. cerevisiae deletion strains, locus YLR342W, strain FKS1, hits give low values",0.97
same,normalized growth,"S. cerevisiae deletion strains, locus YLR357W, strain rsc2, hits give low values",1.01
same,normalized growth,"S. cerevisiae deletion strains, locus YLR370C, strain arc18, hits give low values",0.962
same,normalized growth,"S. cerevisiae deletion strains, locus YLR371W, strain rom2, hits give low values",1.02
same,normalized growth,"S. cerevisiae deletion strains, locus YLR384C, strain iki3, hits give low values",0.983
same,normalized growth,"S. cerevisiae deletion strains, locus YLR418C, strain cdc73, hits give low values",1.21 [resistant] (active)
same,normalized growth,"S. cerevisiae deletion strains, locus YML016C, strain PPZ1, hits give low values",1.02
same,normalized growth,"S. cerevisiae deletion strains, locus YML032C, strain rad52, hits give low values",1.07
same,normalized growth,"S. cerevisiae deletion strains, locus YML120C, strain ndi1, hits give low values",0.966
same,normalized growth,"S. cerevisiae deletion strains, locus YML124C, strain tub3, hits give low values",1.04
same,normalized growth,"S. cerevisiae deletion strains, locus YMR058W, strain fet3, hits give low values",0.976
same,normalized growth,"S. cerevisiae deletion strains, locus YMR078C, strain ctf18, hits give low values",1.05
same,normalized growth,"S. cerevisiae deletion strains, locus YMR125W, strain sto1, hits give low values",0.965
same,normalized growth,"S. cerevisiae deletion strains, locus YMR129W, hits give low values",0.973
same,normalized growth,"S. cerevisiae deletion strains, locus YMR205C, strain PFK2, hits give low values",0.986
same,normalized growth,"S. cerevisiae deletion strains, locus YMR223W, strain ubp8, hits give low values",1.04
same,normalized growth,"S. cerevisiae deletion strains, locus YMR231W, strain pep5, hits give low values",0.976
same,normalized growth,"S. cerevisiae deletion strains, locus YMR263W, strain SAP30, hits give low values",1.05
same,normalized growth,"S. cerevisiae deletion strains, locus YMR307W, strain GAS1, hits give low values",0.963
same,normalized growth,"S. cerevisiae deletion strains, locus YNL067W, strain RPL9B, hits give low values",1.06
same,normalized growth,"S. cerevisiae deletion strains, locus YNL071W, strain lat1, hits give low values",0.988
same,normalized growth,"S. cerevisiae deletion strains, locus YNL128W, strain TEP1, hits give low values",1.03
same,normalized growth,"S. cerevisiae deletion strains, locus YNL153C, strain GIM3, hits give low values",1.03 and 0.882
same,normalized growth,"S. cerevisiae deletion strains, locus YNL175C, strain NOP13, hits give low values",0.949
same,normalized growth,"S. cerevisiae deletion strains, locus YNL183C, strain NPR1, hits give low values",0.962
same,normalized growth,"S. cerevisiae deletion strains, locus YNL197C, strain WHI3, hits give low values",0.954
same,normalized growth,"S. cerevisiae deletion strains, locus YNL209W, strain ssb2, hits give low values",0.974
same,normalized growth,"S. cerevisiae deletion strains, locus YNL224C, strain SQS1, hits give low values",1.01
same,normalized growth,"S. cerevisiae deletion strains, locus YNL233W, strain BNI4, hits give low values",1.07
same,normalized growth,"S. cerevisiae deletion strains, locus YNL248C, strain rpa49, hits give low values",0.996
same,normalized growth,"S. cerevisiae deletion strains, locus YNL250W, strain rad50, hits give low values",1.01
same,normalized growth,"S. cerevisiae deletion strains, locus YNL271C, strain bni1, hits give low values",1.04
same,normalized growth,"S. cerevisiae deletion strains, locus YNL298W, strain CLA4, hits give low values",1.02
same,normalized growth,"S. cerevisiae deletion strains, locus YNL307C, strain MCK1, hits give low values",1.05
same,normalized growth,"S. cerevisiae deletion strains, locus YNL322C, strain KRE1 (second series), hits give low values",0.977
same,normalized growth,"S. cerevisiae deletion strains, locus YNL322C, strain KRE1, hits give low values",1.02
same,normalized growth,"S. cerevisiae deletion strains, locus YNR049C, strain mso1, hits give low values",0.955
same,normalized growth,"S. cerevisiae deletion strains, locus YNR052C, strain pop2, hits give low values",1.07
same,normalized growth,"S. cerevisiae deletion strains, locus YOL006C, strain TOP1, hits give low values",1.01
same,normalized growth,"S. cerevisiae deletion strains, locus YOL012C, strain htz1",1.88
same,normalized growth,"S. cerevisiae deletion strains, locus YOL147C, strain pex11, hits give low values",1.03
same,normalized growth,"S. cerevisiae deletion strains, locus YOR001W, strain rrp6, hits give low values",0.947
same,normalized growth,"S. cerevisiae deletion strains, locus YOR061W, strain CKA2, hits give low values",1.03
same,normalized growth,"S. cerevisiae deletion strains, locus YOR069W, strain VPS5, hits give low values",1
same,normalized growth,"S. cerevisiae deletion strains, locus YOR070C, strain gyp1, hits give low values",0.984
same,normalized growth,"S. cerevisiae deletion strains, locus YOR080W, strain dia2, hits give low values",0.952
same,normalized growth,"S. cerevisiae deletion strains, locus YOR083W, strain WHI5 (second series), hits give low values",0.994
same,normalized growth,"S. cerevisiae deletion strains, locus YOR083W, strain WHI5, hits give low values",0.979
same,normalized growth,"S. cerevisiae deletion strains, locus YOR106W, strain vam3, hits give low values",1
same,normalized growth,"S. cerevisiae deletion strains, locus YOR136W, strain idh2, hits give low values",1.03
same,normalized growth,"S. cerevisiae deletion strains, locus YOR144C, strain elg1, hits give low values",1.02
same,normalized growth,"S. cerevisiae deletion strains, locus YOR184W, strain ser1, hits give low values",1.15 [resistant] (active)
same,normalized growth,"S. cerevisiae deletion strains, locus YOR231W, strain MKK1, hits give low values",1.05
same,normalized growth,"S. cerevisiae deletion strains, locus YOR265W, strain rbl2, hits give low values",0.964
same,normalized growth,"S. cerevisiae deletion strains, locus YOR270C, strain vph1, hits give low values",0.884
same,normalized growth,"S. cerevisiae deletion strains, locus YOR290C, strain snf2, hits give low values",0.962
same,normalized growth,"S. cerevisiae deletion strains, locus YOR316C, strain cot1, hits give low values",1.02
same,normalized growth,"S. cerevisiae deletion strains, locus YPL051W, strain arl3, hits give low values",0.986
same,normalized growth,"S. cerevisiae deletion strains, locus YPL055C, strain LGE1, hits give low values",1.06 and 1.03
same,normalized growth,"S. cerevisiae deletion strains, locus YPL078C, strain atp4, hits give low values",0.973
same,normalized growth,"S. cerevisiae deletion strains, locus YPL106C, strain sse1, hits give low values",0.878
same,normalized growth,"S. cerevisiae deletion strains, locus YPL240C, strain hsp82, hits give low values",0.957
same,normalized growth,"S. cerevisiae deletion strains, locus YPL241C, strain CIN2, hits give low values",1.01
same,normalized growth,"S. cerevisiae deletion strains, locus YPL256C, strain CLN2, hits give low values",1.1
same,normalized growth,"S. cerevisiae deletion strains, locus YPR119W, strain clb2, hits give low values",1.03
same,normalized growth,"S. cerevisiae deletion strains, locus YPR141C, strain kar3, hits give low values",1.02
same,normalized growth,"S. cerevisiae deletion strains, locus YPR163C, strain tif3, hits give low values",1.06
same,normalized growth,"S. cerevisiae deletion strains, locus YPR167C, strain met16, hits give low values",1.05
same,normalized growth,"S. cerevisiae deletion strains, strain wtn01, hits give low values",1.04
same,normalized growth,"S. cerevisiae strains, strain wild type, hits give low values",1.03
